Pol iota inh – DNA polymerase iota (human) inhibition; Q9UNA4; Pol iota fluorescent replication assay, 10 min; Potency, µM (series often up to 115 µM), inactives show top-dose activity, negative = inhibition, most hits filed as inhibitors; hit rate 1% among 390,000; AID 588590
Target sequence (Q9UNA4 whole entry, looked up): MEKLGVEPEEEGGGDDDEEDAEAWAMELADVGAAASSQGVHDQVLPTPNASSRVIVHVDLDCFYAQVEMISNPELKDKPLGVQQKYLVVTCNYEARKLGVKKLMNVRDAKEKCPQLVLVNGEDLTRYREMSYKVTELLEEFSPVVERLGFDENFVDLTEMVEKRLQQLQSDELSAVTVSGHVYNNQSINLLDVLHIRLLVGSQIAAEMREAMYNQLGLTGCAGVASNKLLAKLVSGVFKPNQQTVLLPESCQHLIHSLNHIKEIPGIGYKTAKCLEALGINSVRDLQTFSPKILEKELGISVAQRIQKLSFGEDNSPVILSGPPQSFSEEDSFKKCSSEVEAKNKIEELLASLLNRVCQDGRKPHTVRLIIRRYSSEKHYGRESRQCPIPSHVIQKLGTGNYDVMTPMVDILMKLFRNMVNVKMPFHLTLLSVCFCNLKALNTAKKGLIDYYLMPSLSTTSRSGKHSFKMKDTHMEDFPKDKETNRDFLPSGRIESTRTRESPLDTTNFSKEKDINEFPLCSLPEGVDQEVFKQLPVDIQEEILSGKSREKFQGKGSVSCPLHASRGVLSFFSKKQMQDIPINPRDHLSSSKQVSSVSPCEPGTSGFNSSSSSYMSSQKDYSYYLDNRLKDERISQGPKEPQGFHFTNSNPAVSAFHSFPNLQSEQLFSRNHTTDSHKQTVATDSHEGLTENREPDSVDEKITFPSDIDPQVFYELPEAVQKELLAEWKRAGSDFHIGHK
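Pol iota at 10 nM preincubated 15 min with compounds at room temperature; reaction started with fluorescent substrate, 50 nM final. Fluorescence read kinetically at 0 and 10 min; buffer-only wells as negative control.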
WRN inhibitor – inhibitors of human WRN helicase | hit rate 0.46% among 360,000 | Q14191 | WRN helicase unwinding, fluorescent forked duplex, kinetic | Potency, µM (doses to about 114 µM), inactives show at the top dose activity change, negative = inhibition, hits mostly inhibitors | AID 651768; further: on the % scale 0 is the no-effect control and ±100 the full control effect; nearly all actives have a fitted effect of over 55% in size
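Screening of the MLSMR collection measured strand separation of a quenched forked DNA duplex (100 nM) by 20 nM WRN with 2 mM ATP, all final. Compounds were preincubated with enzyme 15 min at room temperature.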
FEN1 inhibitor – human FEN1 inhibition; Recombinant FEN1 flap cleavage, fluorescence, 15 min; Potency, µM (series often up to 114 µM), without a hit: at the top dose activity change, negative = inhibition, hits mostly inhibitors; hit rate 0.35% among 390,000; AID 588795; further: on the % scale 0 is the no-effect control and ±100 the full control effect; nearly all actives have a fitted effect of over 65% in size
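Enzyme 10 nM, 15 min RT preincubation with compound; start with substrate 50 nM final; reads at 0 and 15 min; qHTS titration, four-parameter Hill fit.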
Pol kappa inh – inhibitors of human DNA polymerase kappa. Q9UBT6. purified Pol kappa, fluorescent DNA synthesis assay, 10 min. Potency, µM (doses to about 107 µM), for the others: at the highest dose activity, negative = inhibition, actives largely listed as inhibitors. hit rate 0.53% among 400,000; further: on the % scale 0 is the no-effect control and ±100 the full control effect
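Enzyme at 10 nM met test compounds for 15 min at room temperature. Substrate addition (50 nM final) began the reaction, which was monitored by fluorescence at 0 and 10 min.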
POLH inh – blocks human DNA polymerase eta activity; hit rate 1.2% among 390,000; recombinant Pol eta, fluorescent DNA replication assay; Potency, µM (highest dose often 114 µM), for the others: top-dose activity change, negative = inhibition, actives largely listed as inhibitors; further: on the % scale 0 is the no-effect control and ±100 the full control effect
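Pol eta (10 nM) was preincubated with compounds for 15 min at room temperature, after which fluorescent replication substrate (50 nM final) was added to start the reaction. Fluorescence was read kinetically at 0 and 10 min.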
Pol beta inh – DNA polymerase beta (human) inhibition. Pol beta primer extension/strand displacement, fluorescence kinetic. Potency, µM (series often up to 114 µM), inactives show at the highest dose activity change, negative = inhibition, hits mostly inhibitors. hit rate 1.3% among 340,000. AID 485314; further: on the % scale 0 is the no-effect control and ±100 the full control effect
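Homogeneous kinetic assay of primer extension and strand displacement by 10 nM Pol beta, preincubated 15 min at room temperature with compound before 50 nM substrate (final) was added. Read at 0 and 10 min; four-parameter Hill fit.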
* marks the source's active call; other numbers are inactive results; ? = inconclusive; . = not tested or not shown; ! = a repeat was not active; [ ] = dose if it differs, or a comment. The list is not random: actives were taken first. Their share in the collection is about 2.4%. The call rests on the fitted dose curve; in most records, active means well fitted curve in the direction sought with a large enough effect; inconclusive means small, poorly fitted or top-dose-only effect, or another doubt; inactive means no such curve, though single readings can be large; an effect the other way counts as inactive or inconclusive. Potency means the concentration at half of the fitted maximal effect.

SMILES | Pol iota inh | WRN inhibitor | FEN1 inhibitor | Pol kappa inh | POLH inh | Pol beta inh
COc1cc(/C=C2/CC/C(=C/c3ccc(O)c(OC)c3)C2=O)ccc1O | 40µM* | -34% | ? | ? | 35µM* | 18µM*
CCc1ccc(OCCCn2c(CCNC(=O)C3CCCCC3)nc3ccccc32)cc1 | -8% | . | 7% | -18% | . | .
CC(Oc1ccc(O)cc1)(P(=O)(O)O)P(=O)(O)O | . | . | . | 13µM* | . | .
C1=Cc2ccccc2/C1=C\c1cc[cH-]c1.[Fe+2].c1cc[cH-]c1 | 1.8µM* | . | 13µM* | 1.1µM* | . | .
COc1cc(C(=O)NS(=O)(=O)c2ccccc2C)ccc1Cc1cn(C)c2ccc(NC(=O)OC3CCCC3)cc12 | . | . | . | ? | . | 56µM*
COc1ccc(C2=CC3=C(Br)C(=O)C(C)(O)C(=O)C3=CO2)cc1 (configuration not stated) | ? | ? | -29% | ? | ? | 40µM*
Cc1ccnc2ccc([N+](=O)[O-])cc12 | 1% | . | -12% | -26% | . | .
Cc1cc(C(=O)OCC(=O)NC2CCS(=O)(=O)C2)c2ccccc2n1 (configuration not stated) | 158% | 5% | 4% | 5% | -21% | 2%
O=C(O)c1ccc(NC2=C(Cl)C(=O)c3ccccc3C2=O)cc1 | ? | -2% | -33% | -7% | ? | -12%
COc1cc2c(NC3CCN(C)CC3)nc(N3CCCN(C)CC3)nc2cc1OCCCC(C)C | -7% | . | ? | -13% | . | .
N#C/C(=C\c1ccc(OCc2ccc(C(=O)O)cc2)cc1)C(=O)N1CCOCC1 | ? | -25% | 17% | -28% | 28µM* | 13%
O=C(COc1ccccc1[N+](=O)[O-])Nc1ccc2oc(=O)ccc2c1 | -9% | -5% | 19% | 7% | 3% | -10%
COc1ccc(CCN2CC(C(=O)NCCc3ccc(C)cc3)CC2=O)cc1OC (configuration not stated) | 79µM* | -28% | 4% | ? | ? | ?
Cc1cccc(CCNC(=O)C2CCC(CNS(=O)(=O)c3c(C)cc(C)cc3C)CC2)c1 (configuration not stated) | 7% | . | 7% | -11%[60.1 µM] | -11% | 8%
CCCCCC(=O)Nc1cccc(C2=NOC3(C2)C[C@H](C(N)=O)N(C(=O)CC#N)C3)c1 (some centres not stated) | . | . | . | . | . | 40µM*
Cc1ccnc(NS(=O)(=O)c2ccc(N3C(=O)c4c(Cl)c(Cl)c(Cl)c(Cl)c4C3=O)cc2)n1 | 92% | -6%[11.6 µM] | 4% | -12% | 79µM* | 1%
O=C(NCCO)Nc1ccc2nc(-c3ccco3)c(-c3ccco3)nc2c1 | . | . | . | . | . | 4.5µM*
O=C(O)CCc1ccc(-c2cccs2)n1Cc1ccco1 | ? | -4%[11.6 µM] | -2% | -8% | ? | 50µM*
Cc1cc(C)cc(NC(=O)CSCc2nc3c(nnn3Cc3ccc(F)cc3)c(=O)[nH]2)c1 | 45µM* | -28%[57.1 µM] | ? | -39% | ? | .
Cc1ccc(NC(=O)c2ccc(NC(=O)N3CCSc4ncccc43)cc2)cc1Cl | -6% | . | -4% | -19% | -12% | 10%
O=[N+]([O-])c1ccc(O/N=[N+](\[O-])N2CCCC2)c([N+](=O)[O-])c1 | ? | . | 1% | -18% | . | .
COc1cccc(NC(=O)Cn2nnc(C(=O)NCCc3ccccc3)c2N)c1 | 32µM* | -15%[11.6 µM] | 12% | -34% | 8% | ?
CCCCCCCCCCCCCCCC(C)C1=NCCN1 (configuration not stated) | 1% | . | 23% | -2% | . | .
Cc1ccc(C(=O)N2CCc3cc(CNC(=O)c4ccccc4F)ccc32)cc1 | -13% | . | -4% | -5%[60.1 µM] | 3% | 7%
CC1(C)CC(=O)c2cc(-c3nc(-c4ccc(Cl)cc4)cs3)c(=O)n(-c3cccc(F)c3)c2C1 | 14% | . | 9% | -13% | -15% | 5%
SMILES | Pol iota inh | WRN inhibitor | FEN1 inhibitor | Pol kappa inh | POLH inh | Pol beta inh
NCCNc1cccc2ccccc12 | . | . | . | -1%[19.4 µM] | . | .
C=CCc1ccccc1OCC(O)CN1CCN(c2ccccc2)CC1 (configuration not stated) | 79µM* | . | ? | ? | -18% | -5%
Cc1cc(NC2CCCCC2)nc(-n2nc(C)cc2C)n1 | . | . | . | 1%[60.1 µM] | . | .
COc1ccc(S(=O)(=O)n2nc(OC(C)=O)cc2N)cc1 | ? | -11%[11.6 µM] | 45µM* | -32% | 7% | ?
CC(=O)[C@@]1(O)[C@H](C)CC2C3CC=C4CC(OP(=O)(O)O)CC[C@]4(C)C3CC[C@@]21C (some centres not stated) | -4% | 5% | ? | -2% | -21% | 50µM*
O=C(N/N=C1\C(=O)c2cccc3cccc1c23)c1ccc(O)cc1 | 183% | -20% | -18% | -9% | ? | 5.6µM*
CC[N+]1(CC(=O)c2ccc(I)cc2)CCCCC1 | 5% | . | 14% | -8% | . | .
C=C/C(C)=C/[C@@]1(C)SC(=O)C(C)=C1O | ? | . | . | . | 14µM* | 25µM*
COc1ccc(Br)cc1C1NC(c2ccc3c(c2)OCO3)=CC(c2cc(Cl)ccc2O)N1 (configuration not stated) | ? | . | ? | -4% | . | .
COc1ccccc1CCNC(=O)CSc1ccc(-c2ccco2)nn1 | ? | -10% | -2% | -23% | -16% | 16µM*
CCOc1ccccc1NC(=O)Cn1c(=O)n(CCCCC(=O)NCCCOC)c(=O)c2ccccc21 | -8% | . | 10% | 1% | -7% | -2%
CN(C)C(=O)C12CCC(C)(c3nc4ccccc4nc31)C2(C)C (configuration not stated) | 13% | -9% | -4% | -19% | -5% | 12%
COc1cccc(Nc2ncc3nc(C)c(=O)n(CCc4ccccc4)c3n2)c1 | . | . | . | 1%[60.1 µM] | . | .
O=C1C=C(c2ccc(C(=O)O)c(Cl)c2)C[C@@H](c2ccc3c(c2)OCO3)C1 | ? | -3%[11.6 µM] | 4% | ? | 50µM* | .
CN(C)c1ccc(C=Nc2cnc3ccccc3c2)cc1 | 4% | . | 4% | -15% | . | .
O=[N+]([O-])c1ccc(Cn2cc(-c3cccc(C(F)(F)F)c3)nn2)cc1 | 89µM* | -5% | -5% | ? | -9% | -4%
Cc1ccc(-n2c(SCC(N)=O)nnc2-c2cccnc2)c(C)c1 | -5% | 2% | 10% | 5% | -11% | 31%
C[c-]1[c-](C)[c-](C)[c-](C)[c-]1C.[Fe].c1cc2nccc(N3CCCC3)[c-]2c1 (configuration not stated) | 10µM*! | -19% | ? | ? | 20µM*! | 4.5µM*!
CCn1c(SCC(=O)Nc2sccc2C(N)=O)nnc1C1CC1 | 56µM* | 2%[11.6 µM] | 14% | ? | -9% | .
CC(C)Oc1ccc(C(=O)N/N=C/c2ccc(-c3ccc(S(=O)(=O)Nc4ncccn4)cc3)o2)cc1 | ? | 50µM* | 79µM* | 45µM* | 2.8µM* | 1%

Screening data: PubChem, National Center for Advancing Translational Sciences (NCATS)
